# This is a sample that favours compounds with a hit; in the whole collection about 19% have one here.
# IL-1B inflam inh: qHTS for Inhibitors of Inflammasome Signaling: IL-1-beta AlphaLISA Primary Screen. THP-1 LPS/ATP IL-1B secretion, AlphaLISA, 16 h; hits give low values. activity change, % at 57.5 µM. 4.7% of 360,000 active. AID 743279, 2014; in the data active = activity change below about -50%; inconclusive = mostly about -30% to -49%; also: % is scaled to controls: 0 for no effect and ±100 for the full control effect
#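 Secreted IL-1B measured by AlphaLISA bead assay after 16 h compound exposure of THP-1 cells; compounds (final up to 57.5 uM) added 1 h before LPS (250 ng/mL) and ATP (1.25 mM) stimulation; lower signal means less secretion.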
# HepG2 tox: qHTS for Inhibitors of TGF-b: Cytotox Counterscreen; HepG2 CAGA-GFP viability, ATP luminescence, 18 h; Potency, µM (doses to about 46.1 µM), for inactives: at the highest dose activity change, negative = cytotoxicity, hits mostly cytotoxic; AID 588856, 2011; 0.76% of 410,000 active; also: potency is read from the fitted curve at half-maximal effect
#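 CellTiter-Glo luminescence gave cytotoxicity after 18 hours at 37 degrees C. The cells were HepG2 CAGA-GFP in 1% FBS DMEM, stimulated with 500 pg/mL TGF-beta after compound addition. %Activity was normalised to no-cell wells (complete cell-killing) and DMSO (no toxicity), and curves were fitted and classified.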
# TDP1 cell CPT: qHTS for Inhibitors of human tyrosyl-DNA phosphodiesterase 1 (TDP1): qHTS in cells in presence of CPT; chicken DT40 Tdp1-/-;hTDP1 cells + 20 nM CPT, ATP luminescence, 48 h; Potency, µM (doses to about 46.2 µM), for the others: top-dose activity change, negative = growth inhibition, actives largely listed as inhibitors; 12% of 420,000 active; also: potency is read from the fitted curve at half-maximal effect; % is scaled to controls: 0 for no effect and ±100 for the full control effect; nearly all actives have a fitted effect of over 55% in size
#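 Chicken DT40 Tdp1-/- cells complemented with human TDP1, 400 cells/well, exposed to compounds plus 20 nM camptothecin for at least 48 h at 37 C; viability read as ATP content by CellTiter-Glo luminescence.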
# DT40 TDP1 no CPT: qHTS for Inhibitors of human tyrosyl-DNA phosphodiesterase 1 (TDP1): qHTS in cells in absence of CPT; 15% of 420,000 active; Potency, µM (top dose mostly 46.2 µM), for inactives: top-dose activity change, negative = growth inhibition, usual class: inhibitors; DT40 Tdp1-/- hTDP1 cells, no CPT, ATP luminescence, 48 h; also: potency is read from the fitted curve at half-maximal effect; % is scaled to controls: 0 for no effect and ±100 for the full control effect; nearly all actives have a fitted effect of over 55% in size
#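 Seeded 400 DT40-hTDP1 cells/well (vehicle DMSO, no 20 nM CPT); pinned compounds; ≥48 hr at 37 °C; CellTiter-Glo luminescence as viability measure.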
# TGFb SMAD3 inh: qHTS for Inhibitors of TGF-b. AID 588855, 2011. Potency, µM (series often up to 46.1 µM), inactives show at the highest dose activity, negative = inhibition, most hits filed as inhibitors. 1.2% of 410,000 active. HepG2 CAGA-GFP TGF-b/SMAD3 reporter, GFP fluorescence, 18 h; TGF-beta stimulated, 500 pg/mL final; also: potency is read from the fitted curve at half-maximal effect; % is scaled to controls: 0 for no effect and ±100 for the full control effect; nearly all actives have a fitted effect of over 65% in size
#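 Cell-based qHTS in HEPG2 carrying a CAGA-GFP Smad reporter; compounds added before 500 pg/mL final TGF-beta, 18 h incubation at 37 degrees C, GFP fluorescence quantified per cell by imaging cytometry.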
# TDP1 block: qHTS Assay for Inhibitors of Tyrosyl-DNA Phosphodiesterase (TDP1); AID 485290, 2010; Tyrosyl-DNA phosphodiesterase 1 (Homo sapiens), Q9NUW8; recombinant TDP1, AlphaScreen DNA substrate cleavage; Potency, µM (doses to about 130 µM), for the others: at the highest dose activity change, negative = inhibition, actives largely listed as inhibitors; 0.28% of 350,000 active; also: potency is read from the fitted curve at half-maximal effect; % is scaled to controls: 0 for no effect and ±100 for the full control effect; nearly all actives have a fitted effect of over 40% in size
# Target sequence (Q9NUW8 whole entry, looked up): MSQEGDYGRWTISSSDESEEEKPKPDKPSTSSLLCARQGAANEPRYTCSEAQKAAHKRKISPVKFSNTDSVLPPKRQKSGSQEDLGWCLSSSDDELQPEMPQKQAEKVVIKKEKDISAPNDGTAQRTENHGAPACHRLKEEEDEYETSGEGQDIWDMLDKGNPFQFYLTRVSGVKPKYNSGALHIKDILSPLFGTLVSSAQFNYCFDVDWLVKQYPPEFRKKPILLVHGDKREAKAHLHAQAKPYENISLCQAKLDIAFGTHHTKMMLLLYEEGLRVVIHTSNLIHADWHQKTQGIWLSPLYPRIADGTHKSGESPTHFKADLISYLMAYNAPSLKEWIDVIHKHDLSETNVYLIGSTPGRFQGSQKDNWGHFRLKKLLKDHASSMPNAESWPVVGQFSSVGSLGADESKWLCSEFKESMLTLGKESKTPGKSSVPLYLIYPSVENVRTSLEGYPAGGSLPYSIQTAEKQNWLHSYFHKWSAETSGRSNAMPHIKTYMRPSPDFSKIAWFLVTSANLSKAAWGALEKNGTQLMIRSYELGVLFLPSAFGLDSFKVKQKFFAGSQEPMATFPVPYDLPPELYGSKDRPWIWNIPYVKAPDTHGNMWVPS
#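 Compounds were preincubated with Tdp1 (1 nM final) for 15 min at room temperature before substrate (15 nM final) started a 5 min reaction; beads (10 ug/ml final) were then added for 10 min before AlphaScreen detection.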
# * hit, by the source's call; ? = inconclusive; nt = no result shown; ! = a repeat was not active; [ ] = another dose, or the depositor's remark. Unless noted, calls follow the shape of the dose curve; as a rule, active = well fitted curve in the direction sought with a large enough effect; inconclusive = small, poorly fitted or top-dose-only effect, or another doubt; inactive = no such curve, though single readings can be large; an effect the other way counts as inactive or inconclusive.
SMILES,IL-1B inflam inh,HepG2 tox,TDP1 cell CPT,DT40 TDP1 no CPT,TGFb SMAD3 inh,TDP1 block
COc1cccc(C(c2sc3nc(-c4ccco4)nn3c2O)N2CCC(C)CC2)c1 (stereo not drawn),nt,-26%,7%,-12%,-9%,5%
O=S1(=O)N=C(Nc2cccc(C(F)(F)F)c2)c2ccccc21,nt,-29%,?,?,-14%,2%
CN(Cc1nc2ccccc2c(=O)[nH]1)C(=O)c1ccc(S(=O)(=O)N2CCCC2)cc1,6,-11%,-5%,-3%,2%,0%
COc1cc(-c2noc(-c3ccc(NCc4cccnc4)c([N+](=O)[O-])c3)n2)cc(OC)c1OC,nt,-3%,7.3µM*,6.5µM*,-3%,9%
CCCCC(=O)Nc1ccccc1C(=O)OCc1cc(=O)n2nc(C3CCCCC3)sc2n1,nt,-32%,?,-29%,?,1%
O=C(N[C@@H]1c2ccccc2C2(CCN(Cc3c(O)ccc4ccccc34)CC2)[C@H]1O)c1ccccc1,nt,nt,-11%,-24%,nt,nt
COc1cc(C(=O)NCC(=O)NCCN2C(=O)S/C(=C\c3ccc4c(c3)OCO4)C2=O)cc(OC)c1OC,-5,-34%,?,-29%,-7%,nt
CC(=O)N1CCCc2ccc(NS(=O)(=O)c3ccc(C)c(C)c3)cc21,29,-7%,12µM*!,?,-17%,6%
COC(=O)C1CCN(C2=C(NS(=O)(=O)c3ccc(Cl)cc3)C(=O)c3ccccc3C2=O)CC1,0,-64%,?,-17%,?,nt
Cc1ccc(/C=C/c2nc3ccccc3[nH]2)cc1,nt,-100%,10µM*,13µM*,?,5%
CC[C@@]1(O)C(=O)COc2c1cc1n(c2=O)Cc2c-1nc1cccc(C(C)C)c1c2[Si](C)(C)C,nt,nt,nt,nt,nt,8%
CCN(CC)CCN(Cc1cc2cc3c(cc2[nH]c1=O)OCO3)C(=S)NCc1ccco1,-63*,-4%,?,?,-1%,-8%
CS(=O)(=O)N(CC(=O)Nc1ccccc1C(=O)NCCc1ccccc1)c1ccc2c(c1)OCCO2,-14,-68%,29µM*,21µM*,?,9%
Cc1ccccc1-c1nc(CN2CCC(C(=O)NCc3cccnc3)CC2)c(C)o1,-4,4%,1%,-2%,-18%,5%
CCOC(=O)N1CCN(c2ncnc3c2[nH]c2ccc(F)cc23)CC1,-3,-28%,6.5µM*,2.1µM*,-6%,5%
Cn1c(=O)c(-c2ccc(F)cc2)nc2cnc(N3CCOCC3)nc21,nt,nt,0%,4%,nt,nt
Cc1ccnc2c(Cl)c(Cl)ccc12,nt,4%,-9%,-26%,0%,nt
CCOc1ccc(C(C)=O)cc1N1C(=O)C2C3C=CC(O3)C2C1=O (stereo not drawn),-10,-56%,6.5µM*,5.2µM*,?,2%
COc1ccc(N2C(=O)/C(=C\c3ccco3)N=C2SCC(=O)NC(C)(C)C)cc1Cl,?,-3%,?,?,-29%,5%
CCOC(=O)c1nnn(CC(=O)N2N=C(c3cc(C)ccc3C)CC2c2ccc(OC)cc2)c1C(=O)OCC (stereo not drawn),-8,-25%,29µM*,15µM*,-18%,0%
Cc1cc(OCc2cc(C(=O)N3CCN(CC4CC4)CC3)no2)cc(C)c1Cl,0,-7%,?,?,-22%,7%
O=C(c1ccco1)N(Cc1cc2cc3c(cc2nc1N1CCOCC1)CCC3)CC1CCCO1 (stereo not drawn),nt,nt,13%[9.04 µM],1%,nt,nt
CCN1CCN(CCNC(=O)c2ccc(/C=C3/Sc4ccccc4N(Cc4ccccc4C)C3=O)cc2)CC1,23,-94%,?,?,18µM*,6%
CN(C)C1=NCCN1CCC1CCCCC1,-3,-13%,12µM*,?,1%,-5%
CCOC(=O)C1=C[C@@H](C(C)C)N(S(=O)(=O)c2ccc(C)cc2)[C@H]1c1ccccc1F,-3,-10%,?,?,?,nt
SMILES,IL-1B inflam inh,HepG2 tox,TDP1 cell CPT,DT40 TDP1 no CPT,TGFb SMAD3 inh,TDP1 block
O=c1c2ccccc2cnn1-c1nc2ccccc2[nH]1,27,2µM*,4.1µM*,3.7µM*,-22%,-3%
CC(C)N(Cc1ccccc1)C(C)C (tested in a mixture with another compound),nt,nt,nt,nt,nt,11%
N#Cc1c(Nc2cccc(F)c2)sc(C(=O)c2ccc(Cl)cc2)c1N,nt,-25%,nt,nt,6%,2%
Cc1cc2nc(-c3ccc(SCc4ccc(C#N)cc4)nc3)[nH]c2cc1C,-12,-47%,?,23µM*,-25%,6%
CCN(C(=O)CN1C(=O)/C(=C/c2ccccc2)SC1=S)C1CCS(=O)(=O)C1 (stereo not drawn),-10,-6%,23µM*,?,-1%,5%
CC(=O)NCCC(=O)Nc1cccc(S(=O)(=O)N(C)c2ccccc2)c1,24,-3%,-7%,3%,-5%,8%
Cc1cc(-n2c(C)c3c(C)nnc(C)c3c2C)ccc1N,nt,4%,8.2µM*,?,-13%,1%
O=C(CC(O)c1ccncc1)c1ccccc1O (stereo not drawn),-63*,-44%,?,?,?,nt
CCc1sc(C(=O)Nc2ccc3nc(C)sc3c2)cc1C,-52*,-10%,?,?,-3%,0%
Cc1cccc(OCCCCn2c(C3CC(=O)N(c4ccc(C)cc4C)C3)nc3ccccc32)c1 (stereo not drawn),nt,-109%,?,?,10µM*,10%
Cc1cc(C)n2nc(C(=O)Nc3c(C)nn(Cc4ccc(F)cc4)c3C)cc2n1,-8,6%,-18%,-5%,7%,-2%
OC1(C#Cc2c(-c3ccsc3)oc3ccc(N4CCOCC4)cc23)CCCCC1,0,-21%,?,?,?,nt
O=C(C1CC=CCC1)N1CCCCCC1 (stereo not drawn),13,-4%,-17%,-27%,-2%,nt
